Shown are actives, neighbours in structure and some others; about 1% of the full set was active somewhere.
TSHR antag – Antagonists of the Thyroid Stimulating Hormone Receptor: HTS campaign | Thyrotropin receptor (Homo sapiens), P16473 | TSHR-expressing cells, TSH-stimulated cAMP HTRF, 2 h; stronger effect = lower value | activity change, negative = inhibition, % at 11.5 µM | 330,000 tested, 0.2% active;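 active means activity change below a set negative limit, meaning inhibition stronger than a set level, cut at about -70% in these data; inconclusive means activity change between two set negative limits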; further: on the % scale 0 is the no-effect control and ±100 the full control effect
Target sequence (P16473 whole entry, looked up): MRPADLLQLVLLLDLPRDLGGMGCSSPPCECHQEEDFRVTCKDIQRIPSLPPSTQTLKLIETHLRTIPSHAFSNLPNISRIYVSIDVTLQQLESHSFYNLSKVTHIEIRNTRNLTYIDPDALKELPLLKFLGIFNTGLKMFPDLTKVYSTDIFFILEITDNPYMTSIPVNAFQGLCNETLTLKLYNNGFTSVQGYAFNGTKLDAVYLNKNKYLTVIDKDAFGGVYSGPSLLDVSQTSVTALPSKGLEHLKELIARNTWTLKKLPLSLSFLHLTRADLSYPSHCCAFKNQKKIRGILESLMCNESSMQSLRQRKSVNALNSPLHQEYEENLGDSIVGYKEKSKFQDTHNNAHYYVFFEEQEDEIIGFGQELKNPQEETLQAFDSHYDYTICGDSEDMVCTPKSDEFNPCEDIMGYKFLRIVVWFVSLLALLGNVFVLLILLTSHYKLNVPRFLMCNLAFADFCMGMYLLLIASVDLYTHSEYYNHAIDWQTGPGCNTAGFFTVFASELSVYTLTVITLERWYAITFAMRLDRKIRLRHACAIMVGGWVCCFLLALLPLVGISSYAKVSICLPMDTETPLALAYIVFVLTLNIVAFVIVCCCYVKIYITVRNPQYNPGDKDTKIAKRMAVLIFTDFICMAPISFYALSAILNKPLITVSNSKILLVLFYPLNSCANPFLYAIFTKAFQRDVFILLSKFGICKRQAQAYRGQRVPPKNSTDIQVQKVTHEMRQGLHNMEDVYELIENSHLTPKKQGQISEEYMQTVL
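Read-out is FRET at 665 nm (cryptate excitation 337 nm) from a cryptate-tagged anti-cAMP antibody, competed by cell cAMP against cAMP-d2. Compounds are tested on freshly harvested TSHR cells challenged with 4nM TSH (EC80) for 2 hours at 37 deg C.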
gsp ag – qHTS for Agonist of gsp, the Etiologic Mutation Responsible for Fibrous Dysplasia/McCune-Albright Syndrome: qHTS; Potency, µM (doses to about 76.9 µM), without a hit: top-dose activation (cAMP increase), actives largely listed as activators; 340,000 tested, 0.13% active; gsp mutant cells, cAMP HTRF, 30 min; active means well fitted activation curve with a large enough effect; inconclusive means small, poorly fitted or top-dose-only effect, or another doubt; inactive means no such curve, though single readings can be large or run the other way; cell line not stated here;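 further: phosphodiesterase inhibitor Ro 20-1724 added with compounds to block cAMP breakdown; potency means the concentration at half of the fitted maximal effect; nearly all actives have a fitted effect of over 60% in size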
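Cells in DMEM/10% FBS with G418 were pretreated with compounds in DMSO plus […] (300 uM stock) for 30 min at 37C. cAMP was measured by HTRF (cAMP-d2 plus anti-cAMP antibody-K) after 30 min at room temperature.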
gsp antag – qHTS for Antagonists of gsp, the Etiologic Mutation Responsible for Fibrous Dysplasia/McCune-Albright Syndrome: qHTS; 340,000 tested, 0.4% active; gsp-mutant cells, cAMP HTRF, 30 min; Potency, µM (titrated, usually from 76.9 µM), inactives show top-dose activity change, negative = inhibition, hits mostly inhibitors; calls by dose curve; cell line not stated here;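 further: intracellular cAMP measured with PDE inhibitor Ro 20-1724 present during compound exposure; potency means the concentration at half of the fitted maximal effect; on the % scale 0 is the no-effect control and ±100 the full control effect; nearly all actives have a fitted effect of over 65% in size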
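HTRF cAMP read-out (cAMP-d2 plus anti-cAMP antibody-K in lysis buffer, 30 min RT). Before lysis, cells are exposed to compounds with […] for 30 min at 37C in DPBS containing Ca/Mg, BSA and Tween 20.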
RXFP1 antag – qHTS Assay for Antagonists of the Relaxin Receptor RXFP1. activity change, negative = inhibition, % at 57.5 µM. HEK293-RXFP1, relaxin-stimulated cAMP HTRF, 30 min; stronger effect = lower value. 350,000 tested, 0.59% active. AID 1259400, 2018. Relaxin receptor 1 (Homo sapiens), Q9HBX9;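 active means activity change of -60% or lower, but not beyond a set lower limit; inconclusive means change between -60% and -40%, or beyond the set limit; inactive means change above -40%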; further: on the % scale 0 is the no-effect control and ±100 the full control effect
RXFP1 agonist – qHTS Assay for Agonists of the Relaxin Receptor RXFP1 | Relaxin receptor 1 (Homo sapiens), Q9HBX9 | HEK293T-RXFP1 cAMP TR-FRET, 30 min; response scale: percent of porcine relaxin response, buffer zero | Potency, µM (highest dose often 57.5 µM), for the others: top-dose activation, hits mostly activators | 370,000 tested, 0.3% active; active means well fitted activation curve with a large enough effect; inconclusive means small, poorly fitted or top-dose-only effect; further: potency means the concentration at half of the fitted maximal effect; on the % scale 0 is the no-effect control and ±100 the full control effect; nearly all actives have a fitted effect of over 60% in size
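cAMP rise read by TR-FRET after 30 min, 37C compound exposure (up to 58 uM) in RXFP1-transfected HEK293 cells with Ro 20174 present. EC50 from Hill-equation fits, with 29 nM porcine relaxin as 100% and buffer as basal.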
* = called active by the depositor; ? = inconclusive; / = not tested or not shown; [ ] = remark or other dose.

SMILES | TSHR antag | gsp ag | gsp antag | RXFP1 antag | RXFP1 agonist
COc1cc(C2c3c(-c4ccccc4)n[nH]c3C(=O)N2c2ccccc2)ccc1O (stereo not given) | -35 | 1% | 0% | 4 | 1%
Cn1c(=O)c2sccc2n2c(CCC(=O)NCc3ccc(Cl)cc3)nnc12 | / | / | / | 3 | ?
O=Cc1cc(N=Nc2cccc(C(=O)O)c2)ccc1O | -17 | 1% | -3% | -13 | 1%
COCCOCCn1c(/C=C/c2ccccc2)nc2ccccc21 | 0 | -3%[15.4 µM] | -14% | -38 | 8%
Cn1c(=O)c2[nH]c(CCCc3ccc([N+](=O)[O-])cc3)nc2n(C)c1=O | / | 16µM* | 8% | 10 | /
CN(C)c1ccc(/C=N/n2c(-c3cccnc3)n[nH]c2=S)cc1 | -9 | 12% | ? | -1 | 4%
COc1ccc(-c2csc(NC(=O)[C@H](C)N3C(=O)C4CC=CCC4C3=O)n2)cc1OC (stereo not given in full) | -41 | 2% | 0% | -11 | /
Cc1nc2ccccc2n1CC(O)COc1ccc(C(=O)O)cc1 (stereo not given) | / | / | / | 1 | -1%
CCOC(=O)c1sc2nc(NC(=O)C(C)(C)C)sc2c1C | -17 | 0% | 32µM* | / | 2%
CCOC(=O)Cc1nnc2c(Nc3ccc(Cl)cc3)nc3nonc3n12 | ? | 6% | 35µM* | -14 | 1%
COc1ccc(CCC(=O)NCCc2csc(-c3cccc(C)c3)n2)cc1 | / | / | / | -73* | 1%
Cc1ccc(C)c(NC(=O)c2cc(S(=O)(=O)N3CCCc4ccccc43)ccc2F)c1 | / | / | / | -7 | -1%
Cc1[nH]n(-c2ccccc2)c(=O)c1C(c1ccc(O)c([N+](=O)[O-])c1)c1c(C)[nH]n(-c2ccccc2)c1=O | / | 8% | 11µM* | -10 | /
COc1ccc(C2c3ccc4ccccc4c3Oc3ncn(CCN(C)C)c(=N)c32)cc1 (stereo not given) | -8 | 7% | 5% | -108* | 2%
CCOc1ccccc1CNC(=O)c1cnn(-c2ccc(C)cc2)c1-n1cccc1 | / | / | / | -10 | 1%
COc1cc(/C=N/N2CCN(c3ccccc3)CC2)cc(OC)c1OC(C)=O | 0 | -10% | 32µM* | -1 | 0%
CCN1C(=O)/C(=C/c2cn(-c3ccccc3)nc2-c2cccnc2)SC1=S | / | -4% | ? | -3 | /
CCCOc1ccc(/C=N/NC(=O)c2nnn(-c3nonc3N)c2-c2cccs2)cc1OC | -4 | -22% | 32µM* | -16 | 2%
COc1ccc(NC(=O)c2cc(S(=O)(=O)N3CCCCCC3)cn2C)cc1Cl | / | / | / | / | 1%
Cc1ccc(O)c(C(=O)c2cc(C#N)c(=O)n(Cc3ccccc3)c2)c1 | -18 | -11% | -17% | -90* | 1%
CCc1cccc(NC(=O)C(Cc2ccccc2)n2cccc2)c1 (stereo not given) | / | / | / | ? | 4%
COc1ccc(Cn2c(-c3ccc(C)cc3)nc3c(c(=O)c4ccccc4n3C)c2=O)cc1 | -7 | -7% | 25µM* | 2 | 4%
COc1ccc(-c2nc(SCC(=O)NCc3nc4ccccc4n3C)n3[nH]c(=O)cc3n2)cc1 | / | / | / | -5 | -2%
Cc1nn2c(=O)cc(COC(=O)c3ccc(NC(=O)c4cccc(Br)c4)cc3)nc2s1 | / | / | / | -10 | 21%
O=C/C=C/c1c(-c2ccccc2)cc2oc3ccccc3cc1-2 | -15 | 16% | -7% | -91* | 2%
O=C(c1cccc(Oc2ccc([N+](=O)[O-])cc2Cl)c1)N1CCCCC1 | -3 | -28% | 5% | -8 | 1%
Cc1ccc(-c2nn(-c3ccccc3)cc2/C=N/O)cc1 | 19 | -4% | 11% | -64* | 6%
Cn1c(=O)c2[nH]c(CCc3ccncc3)nc2n(C)c1=O | / | ? | 13% | 5 | /
COc1ccc(CN(C)CC(O)COc2ccc(-c3ccccc3)cc2)cc1OC (stereo not given) | 4 | 13% | 5% | -66* | -2%
CCC(=O)N1c2ccccc2CC1C(=O)NCc1ccc(CC)cc1 (stereo not given) | / | / | / | 6 | 0%
